How the values were obtained:
[1] = target: T1, Aspartate--tRNA(Asp/Asn) ligase (Mycobacterium tuberculosis (strain ATCC 25618 / H37Rv)) (UniProt P9WFW3); experiment: Assay for Asp RNA synthetase-1 from Mycobacterium tuberculosis; assay type: functional; parameters: scale not given: direction of the effect not stated beside the values; details: 30 µM; also: in the data most compounds retested in dose-response had high values
T1 sequence (whole entry): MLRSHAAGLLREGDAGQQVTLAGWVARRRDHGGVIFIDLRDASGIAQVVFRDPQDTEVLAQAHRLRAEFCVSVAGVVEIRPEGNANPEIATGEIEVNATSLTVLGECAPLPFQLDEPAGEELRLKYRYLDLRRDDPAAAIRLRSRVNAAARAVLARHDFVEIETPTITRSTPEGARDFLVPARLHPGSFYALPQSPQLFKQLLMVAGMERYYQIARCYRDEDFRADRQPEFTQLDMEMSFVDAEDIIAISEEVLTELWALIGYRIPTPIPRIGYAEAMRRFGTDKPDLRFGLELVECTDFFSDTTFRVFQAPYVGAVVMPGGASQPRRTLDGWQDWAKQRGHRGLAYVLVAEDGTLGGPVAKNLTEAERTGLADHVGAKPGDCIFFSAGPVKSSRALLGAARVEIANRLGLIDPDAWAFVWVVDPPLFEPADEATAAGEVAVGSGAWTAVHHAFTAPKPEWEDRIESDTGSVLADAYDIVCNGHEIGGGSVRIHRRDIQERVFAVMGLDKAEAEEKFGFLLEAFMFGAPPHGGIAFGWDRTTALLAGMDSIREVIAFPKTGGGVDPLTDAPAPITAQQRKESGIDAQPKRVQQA

[2] = target: Shiga toxin 2 (Escherichia coli O157:H7) (UniProt P09385+P09386); experiment: E. coli 0.157:H7 Shiga Toxin SOP - stx2 screening assay; assay type: functional; parameters: scale not given: direction of the effect not stated beside the values; details: 30 µM

Structure (SMILES)	Percent Effect [1]	Percent Effect [2]
CN(C)CCN1CCO[C@H]2CN(Cc3cnn(C)c3)C[C@H]21	-1.31%	-7.4%
Cc1nnc(NC(=O)NCc2ccc(N3CCN(C)CC3)nc2)s1	3.74%	24.2%
CCNC(=O)c1ncn2c1CN(C)S(=O)(=O)c1ccccc1-2	-3.46%	-5.52%
CO[C@H]1CN(C(=O)c2ccc3oc(C)cc3c2)CC[C@@]12CCCO2	1.12%	7.39%
CN(C(=O)c1cccc(C(=O)NS(C)(=O)=O)c1)c1ccccc1	9.93%	-20.1%
CC(O)CN1CCN(C(=O)c2cccn2Cc2ccncc2)CC1 (configuration not stated)	-3.51%	13.7%
Cc1ccc(N2CCC3(CC2)CC(OCC(=O)N(C)C)CO3)nn1 (configuration not stated)	-2.52%	-23.3%
COc1cccc(CN(C)Cc2ccc(C#N)cc2)c1OC	-1.31%	9.74%
CC1COCCN1C(=O)c1cccc(OCc2cscn2)c1 (configuration not stated)	-6.86%	0.62%
COC(=O)C(C)(C)NC(=O)C1CC(=O)N(C2CCCC2)C1 (configuration not stated)	0.137%	-3.28%
O=C(c1ccc[nH]1)N1C[C@H]2CC[C@@H]1CN(C1Cc3ccccc3C1)C2	2.83%	10.5%
Cc1nc(C2CCCN(C(=O)c3cccc4c3OCO4)C2)no1 (configuration not stated)	5.25%	-12.6%
Cn1cc(-c2csc(CN3CCOCC3)n2)cn1	-7.74%	2.01%
Cc1ccccc1CS(=O)(=O)CC(=O)NC1CCCCNC1=O (configuration not stated)	-3.58%	-14.7%
O=C(CN(Cc1cccnc1)CC1CCCO1)Nc1ccc(F)cc1 (configuration not stated)	5.92%	-3.06%
O=C([C@@H]1CC[C@@H]2[C@@H](CCN2Cc2ccoc2)O1)N1CCCC1	0.466%	1.2%
N#Cc1c(F)cccc1N1CCN(S(=O)(=O)c2cccs2)CC1	4.83%	-12.3%
Cc1cc(=O)n2ncnc2n1CC(O)c1cc(F)ccc1F (configuration not stated)	3.44%	1.57%
O=C(NCC(=O)N1CCCCC1)c1ccc(Cl)cc1I	0.257%	1.85%
CCC1=N[C@@]2(CC[C@@H]3CN(C(=O)NCc4ccccc4)C[C@@H]32)C(=O)N1	1.75%	5.39%
COCCOc1ccc(NC(=O)N(C)Cc2ccsc2)cn1	0.514%	-8.11%
Cc1nc2cc(O)nn2c(C)c1CCC(=O)N(C)Cc1cscn1	8.09%	4.66%
COc1ccc(C(=O)Nc2cnn(CC(=O)NC3CCCC3)c2)c(O)c1	1.25%	-54.5%

Structure (SMILES)	Percent Effect [1]	Percent Effect [2]
Cc1ccc(CN2CC[C@H]3[C@@H]2CCC(=O)N3CCN2CCCC2)s1	2.78%	-33.4%
Cc1occc1C(=O)N1CCC2(CC1)CC(c1cccnc1)C(=O)N2C (configuration not stated)	-1.22%	-20.1%
O=C(NCc1ccco1)C1CCCN1Cc1nc(-c2ccco2)no1 (configuration not stated)	3.58%	23.3%
Cc1cc(C2CCCN2CCCS(=O)(=O)c2ccccc2)no1 (configuration not stated)	-1.06%	-12.2%
CC(C)(CNC(=O)OC(C)(C)C)NC(=O)C1CC(=O)N(C2CC2)C1 (configuration not stated)	3.37%	-23.3%
Cc1nc(CC(=O)N2CCC[C@H]2c2nc(C(C)C)no2)cs1	-2.23%	4.58%
Cc1cccc(COC[C@]23COC[C@H]2CN(C(=O)c2ccsc2)C3)n1	1.56%	7.59%
CCn1nc(CC(C)C)cc1C(=O)NCCn1cccc1	3.71%	-3.77%
CC(C)NC(=O)COc1nc(C(C)C)no1	-2.64%	-17.3%
CN(C(=O)NCCCN1CCCC1)C1CCN(c2ccccc2)C1=O (configuration not stated)	-0.189%	24.2%
COCC(=O)NCc1cccc(Br)c1	-1.9%	20.1%
COCCC(=O)N1CCc2cc(Cl)cc(Cl)c2C1	1.46%	-18.1%
Cc1ncc2c(n1)CN(CC(=O)Nc1nncs1)CC2	-3.23%	-20.4%
O=C(CCc1ccccc1)N1CCn2cc(CN3CCCC3)nc2C1	0.131%	-15.9%
CCCNC(=O)c1sc(Nc2ccc(Cl)cn2)nc1C	-4.04%	-46.7%
Cc1cnn(CCC(=O)N2CCN(c3nc(C)cs3)CC2)c1	-4.11%	-15.5%
NC(=O)NCC(=O)N1C[C@H]2CC[C@@H]1CN(Cc1ccccc1)C2	15.6%	-8.55%
COc1cccc(CCC(=O)N2CCCCC2Cn2cccn2)c1 (configuration not stated)	1.44%	22.5%
c1cnnc(N2CCCC2CNCc2nc(C3CC3)no2)c1 (configuration not stated)	-4.43%	5.95%
O=c1[nH]c2c(c(=O)n1C1CCCCC1)CCC2Nc1ccccc1 (configuration not stated)	3.05%	1.28%
COc1c(CNCC(O)c2cccc(F)c2)c(C(C)C)nn1C (configuration not stated)	7.7%	15.6%
CCOCC(=O)N1C[C@@H](O)[C@H](N(C)Cc2ccc(OC)cc2)C1	-0.849%	14.7%
CC(c1nc(C2CC2)no1)N1CCN(Cc2cccc(C#N)c2)CC1 (configuration not stated)	-3.08%	9.24%
